Data: the supplement of paper PMC13380429
Values without a mark were called inactive.

Tested on: Vero E6 infected with SARS-CoV-2
Experiment: inhibition of SARS-CoV-2 cytopathic effect; higher = more antiviral protection, active = above 15
Details: 48 h

Row | SMILES | inhibition of SARS-CoV-2 cytopathic effect (1 nM) [%] | inhibition of SARS-CoV-2 cytopathic effect (8.33 nM) [%] | inhibition of SARS-CoV-2 cytopathic effect (100 nM) [%] | inhibition of SARS-CoV-2 cytopathic effect (833.33 nM) [%] | inhibition of SARS-CoV-2 cytopathic effect (10000 nM)
1 | CC[N+](CC)(CC)CCOc1ccc(/C=C/c2ccccc2)cc1 | -0.65 | 1.39 | 2.2 | 1.89 | 7.99%
2 | CCCCCCCCCCCCCCCCCCN(CCCCCCCCCCCCCCCCCC)CCCN(CCO)CCO [avridine] | -9.9 | -6.98 | -5.76 | -5.17 | -10.1%
3 | CN(C)CCOC(c1ccccc1)c1ccccc1.Cn1c(=O)c2[nH]c(Cl)nc2n(C)c1=O [dimenhydrinate] | 1.11 | -2 | 0.95 | 0.58 | 0.68%
4 | O=C(O)C(Cl)Cl [dichloroacetate] | 4.14 | 1.34 | 2.35 | 0.22 | 2.63%
5 | C[C@H](N)[C@H](O)c1ccc(O)c(O)c1 [levonordefrin] | -3.75 | 0.14 | -1.88 | 1.27 | -2.48%
6 | Cc1cccc(C)c1NC(=O)CN1CCCC1=O [nefiracetam] | -0.7 | 0.26 | -2.77 | 1.22 | -6.8%
7 | COc1ccc(CC(C)NCC(O)c2ccc(O)c(NC=O)c2)cc1 (stereo not given) [formoterol] | 0.12 | 2.33 | 1.69 | 0.54 | 10.8%
8 | CN(C)CCN1C(=O)c2cccc3cc(N)cc(c23)C1=O [amonafide] | 4.04 | 2.14 | 1.57 | 3.27 | -6.16%
9 | Nc1cc(C(Cl)=C(Cl)Cl)c(S(N)(=O)=O)cc1S(N)(=O)=O [clorsulon] | -0.52 | 2.04 | 2.84 | -0.01 | -2.69%
10 | O=C(O)CNC(=O)c1ccccc1 [hippuric-acid] | -0.58 | 1.5 | 3.97 | 1.76 | 0.17%
11 | N#Cc1cccc(-c2nc(-c3cccnc3)no2)c1 | -1.62 | 0.72 | -0.15 | -1.08 | 2.85%
12 | CCc1cccc(CC)c1NC(=O)N1Cc2[nH]nc(NC(=O)c3ccc(N4CCN(C)CC4)cc3)c2C1 | -4.07 | 1.98 | 1.34 | 1.38 | -0.02%
13 | O=C(NCC1CCOCC1)c1cnc(Nc2ccc(Cl)cc2Cl)nc1C(F)(F)F | -0.74 | 0.36 | 0.86 | 1.5 | 3.56%
14 | CC(=O)N(O)[C@@H]1c2cc(C#N)ccc2OC(C)(C)[C@H]1O | -2.54 | 0.31 | 1.05 | 0.36 | 3.02%
15 | N[C@@]1(C(=O)O)CC[C@H]2[C@H](C(=O)O)[C@H]21 [eglumetad] | 0.4 | -0.24 | -0.34 | -0.18 | 2.06%
16 | CCN(CC)CCNC(=O)c1cc(Cl)c(N)cc1OC [metoclopramide] | -0.44 | 0.96 | 0.31 | -0.29 | -1.37%
17 | N=C(N)NCCC[C@@H](N)C(=O)N[C@@H](CCCNC(=N)N)C(=O)N1CCC[C@H]1C(=O)N1C[C@H](O)C[C@H]1C(=O)NCC(=O)N[C@@H](Cc1cccs1)C(=O)N[C@@H](CO)C(=O)N1Cc2ccccc2C[C@@H]1C(=O)N1[C@H](C(=O)N[C@@H](CCCNC(=N)N)C(=O)O)C[C@@H]2CCCC[C@@H]21 [icatibant-acetate] | -2.62 | -4.61 | -4.27 | 2.14 | 1.26%
18 | O=C1NCN(c2ccccc2)C12CCN(CCCC(c1ccc(F)cc1)c1ccc(F)cc1)CC2 [fluspirilene] | 0.39 | -2.06 | -3.28 | -5.63 | 10.3%
19 | CN1CCN(CCCCN2C(=O)CN(/N=C/c3ccc(-c4ccc(Cl)cc4)o3)C2=O)CC1 [azimilide] | 0.53 | 0.51 | 2.48 | 0.41 | -1.08%

Row | SMILES | inhibition of SARS-CoV-2 cytopathic effect (1 nM) [%] | inhibition of SARS-CoV-2 cytopathic effect (8.33 nM) [%] | inhibition of SARS-CoV-2 cytopathic effect (100 nM) [%] | inhibition of SARS-CoV-2 cytopathic effect (833.33 nM) [%] | inhibition of SARS-CoV-2 cytopathic effect (10000 nM)
20 | C=C1CCN([C@H](C)[C@](O)(Cn2cncn2)c2ccc(F)cc2F)CC1 [efinaconazole] | -0.21 | 1.69 | 0.85 | 0.56 | 2.84%
21 | C[C@@H]1CC[C@@]2(OC1)O[C@H]1C[C@H]3[C@@H]4CC=C5C[C@@H](O[C@@H]6O[C@H](CO)[C@@H](O[C@@H]7O[C@@H](C)[C@H](O)[C@@H](O)[C@H]7O)[C@H](O)[C@H]6O[C@@H]6O[C@@H](C)[C@H](O)[C@@H](O)[C@H]6O)CC[C@]5(C)[C@H]4CC[C@]3(C)[C@H]1[C@@H]2C [dioscin] | -2.63 | 0.88 | -2.63 | 0.22 | -12.2%
22 | O=C(O)c1ccccc1Nc1cccc(OCc2ccc3ccccc3n2)c1 | -0.27 | 2.38 | 0.56 | 0.3 | -0.51%
23 | O=C(O)c1cc(=O)c2ccccc2[nH]1 [kynurenic-acid] | 3.61 | 1.12 | 2.79 | 2.98 | 1.89%
24 | OC(CCN1CCCCC1)(c1ccccc1)C1CCCCC1 (stereo not given) [trihexyphenidyl] | -14.3 | -7.63 | -2.35 | -9.38 | -10.1%
25 | COc1cc(N2CCN(C)CC2)ccc1Nc1nccc(-c2cn(C)c3cnccc23)n1 | 0.14 | -0.24 | 2.63 | -0.7 | 40.7% (active)
26 | Nc1nc(N)nc(-c2cc(Cl)ccc2Cl)n1 [irsogladine] | 2.68 | 1.38 | 0.04 | 1.79 | -0.24%
27 | COc1ccccc1CN[C@H]1CCCN[C@H]1c1ccccc1 | -0.59 | -1.96 | 2.38 | -1.82 | -3.19%
28 | O=C(Nc1ccc(N2CCC(C(=O)N3CCOCC3)CC2)cc1)c1cnc(Oc2ccccc2)nc1 | 0.64 | 1.26 | 2.38 | 1.19 | -0.78%
29 | O=C(O)CCC(=O)OC[C@@H](NC(=O)C(Cl)Cl)[C@H](O)c1ccc([N+](=O)[O-])cc1 [chloramphenicol-sodium-succinate] | 3.1 | -0.01 | 2.32 | 3.18 | 1.6%
30 | CCCCCCN(CCCCCC)C(=O)Cc1c(-c2ccc(F)cc2)[nH]c2ccccc12 | 5.1 | 3.61 | 3.88 | 0.72 | -4.49%
31 | CCCC[C@]1(CC)CS(=O)(=O)c2cc(CNC(CC(=O)O)CC(=O)O)c(OC)cc2[C@@H](c2ccccc2)N1 | 3.94 | 3.04 | 5.12 | 1.44 | 1.53%
32 | N[C@@H](C(=O)O)c1nn[nH]n1 (racemic) [tetrazol-5-yl-glycine-(RS)] | -2.49 | -1.1 | 0.87 | 1.56 | -1.13%
33 | COc1ccc(COc2ccc(Cc3cnc(N)nc3N)cc2OC)cc1 | -0.78 | -1.56 | -0.01 | 0.11 | 0.48%
34 | O=C(O)/C=C/c1ccc(Cn2ccnc2)cc1 [ozagrel] | 0.02 | 3.28 | 0.19 | 0.75 | -0.91%
35 | O=C1NC(=O)c2cc(Nc3ccc(F)cc3)c(Nc3ccc(F)cc3)cc21 | 1.21 | -0.56 | -1.81 | 0.4 | 10.3%
36 | COC1=C(OC)C(=O)C(CCCCCCCCCCO)=C(C)C1=O [idebenone] | -0.23 | -3.04 | -0.1 | 0.64 | 0.26%
37 | CCC(=O)OCC(=O)[C@@]1(OC(=O)CC)[C@@H](C)C[C@H]2[C@@H]3CCC4=CC(=O)C=C[C@]4(C)[C@@]3(F)[C@@H](O)C[C@@]21C | -0.73 | 0.98 | -1.61 | 0.59 | -0.08%
38 | C=C[C@H]1CN2CC[C@H]1C[C@@H]2[C@@H](O)c1ccnc2ccc(OC)cc12 [quinidine] | -8.54 | -5.1 | -8.19 | -4.54 | -4.21%
